Screening data (PubChem)
Only a selection was taken, and hits are over-represented in it overall.
NSD2 block – NSD2 (human) methyltransferase inhibition | O96028 | NSD2-SET H3K36me1 DELFIA fluorescence, biochemical | inhibition, % at 12.5 µM | actives 0.07% (n = 44,000) | AID 624260; in the data active means inhibition above about 54%, passing the limit was not always enough;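 further: inhibitors reduce the monomethyl H3K36 fluorescence signal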
Target sequence (O96028 whole entry, looked up): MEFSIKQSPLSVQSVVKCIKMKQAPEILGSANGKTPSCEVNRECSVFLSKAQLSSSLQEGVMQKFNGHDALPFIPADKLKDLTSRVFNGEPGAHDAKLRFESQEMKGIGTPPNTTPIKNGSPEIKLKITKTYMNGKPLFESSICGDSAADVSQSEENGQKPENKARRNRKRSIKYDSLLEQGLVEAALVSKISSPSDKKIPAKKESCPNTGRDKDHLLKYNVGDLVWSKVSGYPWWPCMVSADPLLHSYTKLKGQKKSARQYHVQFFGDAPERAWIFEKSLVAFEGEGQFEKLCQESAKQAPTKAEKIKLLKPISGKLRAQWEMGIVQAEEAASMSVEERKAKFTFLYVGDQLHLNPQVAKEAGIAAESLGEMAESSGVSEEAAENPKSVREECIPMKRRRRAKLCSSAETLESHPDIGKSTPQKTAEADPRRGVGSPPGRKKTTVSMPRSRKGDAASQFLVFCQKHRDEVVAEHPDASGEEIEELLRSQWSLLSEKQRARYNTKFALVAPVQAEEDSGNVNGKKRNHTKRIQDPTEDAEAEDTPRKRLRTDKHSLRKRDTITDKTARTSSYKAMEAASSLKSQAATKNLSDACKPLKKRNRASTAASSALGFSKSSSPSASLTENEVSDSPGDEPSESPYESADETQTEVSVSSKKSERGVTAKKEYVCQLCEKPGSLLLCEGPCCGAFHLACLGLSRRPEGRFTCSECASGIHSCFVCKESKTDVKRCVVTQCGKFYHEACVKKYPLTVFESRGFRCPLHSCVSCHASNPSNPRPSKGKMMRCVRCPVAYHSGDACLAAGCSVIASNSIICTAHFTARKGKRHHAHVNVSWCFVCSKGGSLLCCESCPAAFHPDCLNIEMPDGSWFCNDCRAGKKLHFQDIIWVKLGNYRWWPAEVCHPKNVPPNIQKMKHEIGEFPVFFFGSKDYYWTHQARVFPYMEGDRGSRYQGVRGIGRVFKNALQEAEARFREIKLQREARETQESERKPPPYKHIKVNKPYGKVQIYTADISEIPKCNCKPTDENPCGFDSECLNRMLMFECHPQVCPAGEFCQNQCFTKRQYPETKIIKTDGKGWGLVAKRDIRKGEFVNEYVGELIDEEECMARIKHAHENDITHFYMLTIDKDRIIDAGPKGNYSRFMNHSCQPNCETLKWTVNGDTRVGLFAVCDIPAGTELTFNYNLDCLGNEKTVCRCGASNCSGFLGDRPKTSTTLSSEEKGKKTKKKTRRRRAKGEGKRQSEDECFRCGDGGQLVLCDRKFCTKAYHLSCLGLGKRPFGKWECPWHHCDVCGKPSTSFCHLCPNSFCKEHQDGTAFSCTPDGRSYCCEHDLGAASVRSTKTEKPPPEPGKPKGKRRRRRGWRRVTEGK
The depositor's hits bear a star.

For COC(=O)C1=CO[C@@H](O[C@@H]2O[C@H](CO)[C@@H](O)[C@H](O)[C@H]2O)[C@@H]2[C@@H](C)[C@@H](O)[C@@H](OC(=O)/C=C/c3ccc(O)c(O)c3)[C@H]12 the results were NSD2 block 4.
For O=C(NO)c1cccc(C(=O)N/N=C/c2cccc(O)c2O)c1 the results were NSD2 block 16.
O=C(C[C@@H]1C[C@H]2c3cc(NS(=O)(=O)c4ccccc4)ccc3O[C@H]2[C@H](CO)O1)NCC(F)(F)F was read as NSD2 block -1.
CC(C)NC(=O)Nc1ccc2c(c1)CC(=O)N([C@H](C)CO)C[C@@H](C)[C@@H](CN(C)S(=O)(=O)c1ccccc1)O2 was read as NSD2 block 4.
C[C@@H]1CN([C@H](C)CO)C(=O)c2cc(-c3ccccc3F)cnc2O[C@@H]1CN(C)C(=O)c1ccccn1 was read as NSD2 block 0.
C[C@@H]1CN([C@H](C)CO)C(=O)c2cc(NC(=O)NC3CCCCC3)ccc2O[C@H]1CN(C)C was read as NSD2 block 7.
CC1=CCC2C(=O)N(c3ccc(C4CCCCC4)cc3)C(=O)C2C1 (configuration not stated) was read as NSD2 block 5.
Screening COc1ccc(CN(C)C[C@@H]2Oc3ccc(NC(=O)Nc4c(C)noc4C)cc3C(=O)N([C@H](C)CO)C[C@H]2C)cc1 returned NSD2 block 4.
Screening CC(C)CC(=O)c1c(O)cc(O)cc1OC1OC(COC(=O)c2cc(O)c(O)c(O)c2)C(O)C(O)C1O (configuration not stated) returned NSD2 block 52*.
